Measured values reported in PubChem BioAssay (NCI).
About 83,000 compounds went through this panel and 20% of them were active in at least one assay; those are over-represented in the sample as a whole.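 Negative percent growth values reflect cell death: -40 means 40% of the cells present at the start died, and -100 means all died.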 Calls of active or inactive are those of the source. How the source made its calls: active means growth percent below 10; inactive means the rest.

Columns and labels:
Assay in all cases: NCI-60 one-dose screen, 48 h (100 = growth as untreated, 0 = no growth, -100 = all killed)
Settings in all cases: 10 µM
[1] = test system: SR leukemia
[2] = test system: OVCAR-8 ovarian
[3] = test system: OVCAR-5 ovarian
[4] = test system: OVCAR-4 ovarian
[5] = test system: SK-OV-3 ovarian
[6] = test system: IGROV1 ovarian
[7] = test system: OVCAR-3 ovarian
[8] = test system: HS 578T breast
[9] = test system: NCI/ADR-RES ovarian
[10] = test system: T-47D breast
[11] = test system: BT-549 breast
[12] = test system: MDA-MB-435 melanoma
[13] = test system: SW-620 colon
[14] = test system: MCF7 breast
[15] = test system: HCT-116 colon
[16] = test system: HCC-2998 colon
[17] = test system: KM12 colon

Measured: growth

Nc1nc(-c2cccnc2)nc2c1sc(=S)n2-c1ccccc1
inactive: [1] 113% | [2] 101% | [3] 125% | [4] 128% | [5] 103% | [6] 98.1% | [7] 114% | [8] 91.4% | [9] 93.1% | [10] 90.8% | [11] 101% | [12] 111% | [13] 104% | [14] 94.4% | [15] 70.7% | [16] 105% | [17] 99%

COc1ccc(-c2nn(-c3cccc(Cl)c3)cc2-c2cc(-c3ccccc3)nc(N)n2)cc1
inactive: [1] 11.3% | [2] 67.9% | [3] 59% | [4] 56.1% | [5] 98.5% | [6] 83.7% | [7] 72.2% | [8] 62% | [9] 53.3% | [10] 46.5% | [11] 73% | [12] 57% | [13] 45.3% | [14] 12.9% | [16] 21.9% | [17] 31.8%
active: [15] 5.52%

Cc1n[nH]c(C)c1N=Nc1cccc2c1C(=O)c1ccccc1C2=O
inactive: [1] 91.4% | [2] 91.3% | [3] 91.8% | [4] 89.5% | [5] 93.6% | [6] 84.1% | [7] 106% | [8] 96.7% | [9] 89.1% | [10] 79.3% | [11] 100% | [12] 107% | [13] 84.6% | [14] 81% | [15] 77.8% | [16] 96.1% | [17] 99.5%

COc1ccc(C(=O)c2ccccc2CN2C(=O)c3ccccc3C2=O)cc1
inactive: [1] 91.8% | [2] 97% | [3] 109% | [4] 105% | [5] 109% | [6] 101% | [7] 105% | [8] 105% | [9] 95.5% | [10] 90.6% | [11] 112% | [12] 108% | [13] 99% | [14] 102% | [15] 101% | [16] 105% | [17] 107%

COc1ccc(-c2cc(-c3ccccc3)nc(SCCCC(=O)NO)n2)cc1
inactive: [1] 12.3% | [3] 17% | [4] 13.5% | [8] 13.8% | [11] 19.6% | [17] 17.3%
active: [2] 6.59% | [5] -20.5% | [6] -32.6% | [7] -22.8% | [9] -40.5% | [10] -1.07% | [12] -3.03% | [13] 2.34% | [14] -5.14% | [15] 3.36% | [16] -16.6%

N#Cc1c(-c2ccc(Cl)cc2)n(O)c2ccccc12
inactive: [2] 26.1% | [3] 66% | [4] 26.5% | [5] 12.9% | [10] 13.2% | [13] 15.3% | [14] 17.5% | [15] 12.9% | [16] 47.2% | [17] 15.9%
active: [1] 9.6% | [6] 4.22% | [7] 4.13% | [8] -21.6% | [9] 2.73% | [11] 0.694% | [12] 2.57%

CCCN(CCC)C(=O)[C@H](CC)[C@@H]1CC[C@@H](C)[C@@H]([C@H](C)[C@@H](O)[C@@H](C)C(=O)[C@H](CC)C2O[C@]3(C=C[C@@H](O)[C@]4(CC[C@@](C)([C@H]5CC[C@](O)(CC)[C@H](C)O5)O4)O3)[C@H](C)C[C@@H]2C)O1 (some centres undefined)
active: [4] 7.28% | [5] 3.96% | [7] 2.11% | [9] -11.2% | [11] 6.17% | [12] 3.17% | [13] 9.23% | [14] -15.3% | [15] 6.43% | [16] 4.75%
inactive: [1] 15.2% | [2] 15% | [3] 11.4% | [6] 17.1% | [8] 11.7% | [10] 11.1% | [17] 19.9%

O=C(NCCNC(=O)c1ccc(F)cc1)Nc1ccc(-n2cc(-c3ccncc3)c(-c3ccc(Cl)c(O)c3)n2)cc1
active: [1] -0.62% | [2] 4.62% | [5] -8.18% | [7] 3.59% | [11] -24.5% | [12] -5.7% | [14] 3.7% | [15] -24.2% | [16] -28.4% | [17] 0.713%
inactive: [3] 27.8% | [4] 37.1% | [6] 20.4% | [8] 16.6% | [9] 77.4% | [10] 30.1% | [13] 15.1%

O=S(=O)(NCCCNc1nccc(-c2cn(-c3ccccc3)nc2-c2ccc(Cl)c(O)c2)n1)c1ccccc1
inactive: [1] 42% | [2] 59.5% | [3] 118% | [4] 71.1% | [5] 83.8% | [6] 73.5% | [7] 66.8% | [8] 67.3% | [9] 33.3% | [10] 42.9% | [11] 75.9% | [12] 68.7% | [13] 102% | [14] 33% | [15] 53.1% | [16] 91.6% | [17] 56.7%

COc1ccc2nc(Cl)c(Cn3nnc(Cc4ccccc4)n3)cc2c1
active: [10] 2.44%
inactive: [1] 22.9% | [2] 40.5% | [3] 82.8% | [4] 19.7% | [5] 49.4% | [6] 43.2% | [7] 49.8% | [8] 68.9% | [9] 20.1% | [11] 20.3% | [12] 29.3% | [13] 66.4% | [14] 27.9% | [15] 29.2% | [16] 59% | [17] 36.5%

C=CCN(CC=C)C(=O)[C@H](CC)[C@@H]1CC[C@@H](C)[C@@H]([C@H](C)[C@@H](O)[C@@H](C)C(=O)[C@H](CC)C2O[C@]3(C=CC(=O)[C@]4(CC[C@@](C)([C@H]5CC[C@](O)(CC)[C@H](C)O5)O4)O3)[C@H](C)C[C@@H]2C)O1 (some centres undefined)
inactive: [1] 49.1% | [2] 32.4% | [3] 32.8% | [4] 42.7% | [5] 41% | [6] 43.5% | [7] 29.8% | [8] 33.9% | [9] 16.8% | [10] 18.2% | [11] 54.8% | [12] 40.7% | [13] 24.8% | [15] 13.9% | [16] 26.5% | [17] 48.8%
active: [14] 8.84%

CCCCN(CCCC)C(=O)[C@H](CC)[C@@H]1CC[C@@H](C)[C@@H]([C@H](C)[C@@H](O)[C@@H](C)C(=O)[C@H](CC)C2O[C@]3(C=C[C@@H](O)[C@]4(CC[C@@](C)([C@H]5CC[C@](O)(CC)[C@H](C)O5)O4)O3)[C@H](C)C[C@@H]2C)O1 (some centres undefined)
inactive: [1] 27% | [2] 12.5% | [3] 24% | [6] 20.1% | [8] 14.5% | [9] 25.4% | [17] 20.6%
active: [4] 9.88% | [5] -8.58% | [7] 4.13% | [10] 5.04% | [11] 8.46% | [12] 4.48% | [13] 9.41% | [14] -14.1% | [15] 2.55% | [16] 2.49%

NS(=O)(=O)Oc1ccc2c(ccn2C(=O)C23CC4CC(CC(C4)C2)C3)c1
inactive: [1] 111% | [2] 105% | [3] 105% | [4] 104% | [5] 121% | [6] 110% | [7] 117% | [8] 109% | [9] 95.5% | [10] 112% | [11] 105% | [12] 106% | [13] 103% | [14] 120% | [15] 102% | [16] 101% | [17] 107%

CC[C@H]1OC(=O)[C@H](C)[C@@H](O[C@H]2C[C@@](C)(OC)[C@@H](O)[C@H](C)O2)[C@H](C)[C@@H](O[C@@H]2O[C@H](C)C[C@H](N(C)C)[C@H]2O)[C@](C)(OC)C/C(C)=C2/O[C@@]1(C)C=C2C
active: [12] -83.4% | [13] -100% | [14] -8.4% | [15] 4.59% | [16] -85.8%
inactive: [1] 14.8% | [2] 78.5% | [3] 24.9% | [4] 73.5% | [5] 102% | [6] 58.1% | [7] 75.3% | [8] 62.5% | [9] 65.4% | [10] 41.8% | [11] 78.7% | [17] 18.2%

O=C(Nc1ccccc1)Nc1ncnc2c1ncn2-c1ccccc1
active: [4] -3.77%
inactive: [1] 70.8% | [2] 55.3% | [3] 83.2% | [5] 44.3% | [6] 78.5% | [7] 73.7% | [8] 50.1% | [9] 66.1% | [10] 51.3% | [11] 89.4% | [12] 84.8% | [13] 94% | [14] 78.9% | [15] 29.2% | [16] 92.6% | [17] 87.4%

CCn1cc(CNc2ccc(C(=O)Nc3ccc4ccccc4c3)cc2)c(C)n1
active: [10] 6.54% | [11] 9.81%
inactive: [1] 46.2% | [2] 45% | [3] 94.4% | [4] 20.8% | [5] 11.8% | [6] 68% | [7] 55.9% | [8] 105% | [9] 23.3% | [12] 25.6% | [13] 87.6% | [14] 49% | [15] 40.5% | [16] 81.5% | [17] 55.5%

C/C(=C/CCC(C)[C@@H]1CC[C@]2(C)C3=C(CC[C@@]12C)[C@@]1(C)CCC(=O)C(C)(C)[C@@H]1CC3)C(=O)O (some centres undefined)
active: [1] -27.8% | [2] -21.9% | [3] -75.6% | [4] -70.2% | [5] -97.5% | [6] -87% | [7] -96% | [8] -37.3% | [9] -52.8% | [10] -48.9% | [11] -90.8% | [12] -75% | [13] -85.2% | [14] -54.8% | [15] -93.1% | [16] -85.3% | [17] -87.6%
